Experiment [1] relates to TRPC4 beta (transient receptor potential cation channel C4), mouse. Briefly: activators of mouse TRPC4 channel, confirmation, cell-based, Fluo4 calcium, HEK293 TRPC4beta/mu-opioid, duplicates, 10 µM (AID 2426;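 active means fluorescence ratio normalized to control raised more than 50% in primary screen plus both repeat runs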). Particulars: Fluo4 calcium fluorescence, at 10 µM; hits give high values.
Experiment [2] deals with transient receptor potential cation channel C4 beta (TRPC4), mouse. Kind of experiment: activators of mouse TRPC4 channel, confirmation, cell-based, second round, Fluo4, HEK293 TRPC4beta/mu-opioid, 1 µM (AID 2461;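 active means primary screen active and over 50% activation in each of two duplicate runs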). Particulars: Fluo4 calcium fluorescence, at 1 µM; hits give high values.
The subject of experiment [3] is TRPC4 (transient receptor potential cation channel C4 beta), mouse. Briefly: positive allosteric modulators of mouse TRPC4, confirmation, cell-based, second round, Fluo-4, HEK293 TRPC4beta/mu-opioid, 1 µM (AID 2554;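 active means primary screen hit whose fluorescence ratio, in both repeats, exceeds the weak agonist control mean by 3 SD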). As to conditions: DAMGO EC20, Fluo-4 calcium flux, at 1 µM; hits give high values. In general terms: Calcium assays in cells follow changes in intracellular calcium, usually with a dye or a luminescent sensor.

In experiment [4] the test system is TRPC4 beta (transient receptor potential cation channel C4), mouse. Kind of experiment: positive allosteric modulators of mouse TRPC4, confirmation, cell-based, Fluo-4, HEK293 TRPC4beta/mu-opioid (AID 2555;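 active means primary screen hit whose calcium fluorescence ratio, in both repeats, exceeds the weak agonist control mean by 3 SD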). Particulars: DAMGO EC20, Fluo-4 calcium flux, at 10 µM; hits give high values.
For experiment [5], the target named is Short transient receptor potential channel 4 (Mus musculus) (UniProt Q9QUQ5). Briefly: inhibitors of mouse TRPC4 channel, confirmation, cell-based, Fluo4, HEK293 TRPC4beta/mu-opioid (AID 2636;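 active means calcium signal cut by more than 3 SD below the full-agonist control yet still positive, in both repeats and the earlier primary screen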). Particulars: DAMGO, Fluo4 calcium flux, at 10 µM; hits give high values.
Experiment [6] shares this target. Briefly: inhibitors of mouse TRPC4 channel, confirmation, cell-based, second round, Fluo4, HEK293 TRPC4beta/mu-opioid, 1 µM (AID 2637;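 active means calcium signal ratio cut to more than 3 SD under the fully stimulated control mean yet still positive, in both repeats and the primary screen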;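 on inhibition: percent of integrated ratio relative to wells lacking test compound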). As to conditions: Fluo4 calcium flux, DAMGO, at 1 µM; hits give high values.
For experiment [7] the target is unchanged. Kind of experiment: mouse TRPC4 channel activators, dose response, cell-based, HEK293 TRPC4/mu-opioid, Fluo-4 calcium (AID 434937). As to conditions: HEK293 TRPC4 cells, Fluo-4 calcium fluorescence ratio; series mostly up to 20 µM.
The target is the same in experiment [8]. Kind of experiment: TRPC4 positive allosteric modulators, dose response, cell-based, HEK293 TRPC4/mu-opioid, Fluo-4 calcium, EC20 DAMGO (AID 434941;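 active means earlier screen potentiator hit that boosts the TRPC4 ion channel at some dose, with a dose response; inactive means no potentiation, no dose response, or not a prior hit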;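 further: calcium entry triggered by an EC20 dose of DAMGO at the co-expressed mu-opioid receptor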). As to conditions: HEK293 TRPC4/mu-opioid cells, Fluo-4 calcium fluorescence; series mostly up to 20 µM.
For experiment [9], the target named is Short transient receptor potential channel 6 (Mus musculus) (UniProt Q61143). Kind of experiment: inhibition of mouse TRPC6 channel, confirmation, selectivity assay for TRPC4 inhibitor project, cell-based, HEK293, membrane potential dye, duplicate (AID 434948;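 active means active in primary screen and both duplicates, each dropping signal beyond three positive-control SD with fluorescence still positive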). As to conditions: HEK293 TRPC6, membrane potential dye fluorescence, at 10 µM, stimulated with maximal-effect acetylcholine; hits give high values.

Experiment [10] shares this target. Briefly: activation of mouse TRPC6 channel, confirmation, selectivity assay for TRPC4 activator project, cell-based, HEK293, membrane potential dye, duplicate (AID 434950;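 active means membrane potential signal rise above negative control mean plus 3 SD in both duplicates, also active in the earlier TRPC4 screen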). As to conditions: HEK293 TRPC6, membrane potential fluorescence, at 10 µM; hits give high values.
Experiment [11] has the same target. Kind of experiment: TRPC6 potentiation by TRPC4 potentiator hits, confirmation, selectivity assay for TRPC4 potentiator project, HEK293 cells, membrane potential dye, duplicate (AID 434952;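 active means compound raising the membrane signal above positive-control mean plus 3 SD in both repeats, and a primary screen hit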). As to conditions: HEK293 TRPC6, membrane potential dye fluorescence, at 10 µM, maximal acetylcholine added after compound; hits give high values.
The target in experiment [12] is Short transient receptor potential channel 4 (Mus musculus) (UniProt Q9QUQ5). Briefly: calcium flux activators in TRPC4/5HT1a cells, counter-screen for TRPC4 activator project, cell-based, second counter screen, HEK293 TRPC4/5HT1a, Fluo-4 (AID 434977;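 active means calcium signal rise above buffer-control mean plus 5 SD in both duplicates, and also a hit in the primary screen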). As to conditions: Fluo-4 calcium flux, at 10 µM; hits give high values.
A short description of experiment [13]: calcium flux inhibitors in TRPC4/5HT1a cells, confirmation, counter-screen for TRPC4 inhibitor project, cell-based, second counter screen, HEK293 TRPC4/5HT1a, Fluo-4 (AID 434978;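 active means primary screen active whose calcium signal fell more than 3 SD beyond the full-serotonin control mean in both duplicate plates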;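 on outcome: serotonin given first at submaximal then at maximal dose after compound preincubation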). Particulars: Fluo-4 calcium flux, at 10 µM, serotonin added to trigger calcium flux; hits give high values.
In experiment [14] the test system is TRPC4 (mouse), co-expressed with 5HT1a in HEK293. Kind of experiment: calcium flux potentiators in TRPC4/5HT1a cells, confirmation, counter-screen for TRPC4 potentiator project, cell-based, second counter screen, HEK293 TRPC4/5HT1a, Fluo-4 (AID 434979;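 active means signal rise over 3 SD above mean of control wells given weak agonist, in both repeats and first screen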). Particulars: Fluo-4 calcium flux, at 10 µM, serotonin added at its EC20 dose; hits give high values.
Experiment [15] is described as follows: calcium flux activation in mu-opioid HEK293 cells, confirmation, counter-screen for TRPC4 activator project, cell-based, HEK293 mu-opioid receptor line (AID 449723;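 active means hit in primary screen, with calcium signal over 5 SD above buffer well mean in both duplicates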;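 further: counter screen cells carry the mu-opioid receptor alone and lack TRPC4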). As to conditions: Fluo-4 calcium fluorescence, at 10 µM; hits give high values.
The nature of experiment [16]: calcium flux enhancement in mu-opioid HEK293 cells, confirmation, counter-screen for TRPC4 allosteric potentiator project, cell-based, HEK293 mu-opioid receptor line (AID 449724;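 active means calcium signal rise more than 3 SD above the low-dose agonist control mean, in both duplicate plates and the primary screen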;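 further: HEK293 cells carrying mu-opioid receptor only with no TRPC4 channel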). Particulars: Fluo-4 calcium flux, at 10 µM, compound added before EC20 DAMGO stimulus; hits give high values.

For some assays here: Potency and affinity values are given separately. Calls of active or inactive are those of the source.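 How the source made its calls, unless noted: active means primary screen activator hit with a dose response curve and TRPC4 channel activation at any tested dose; inactive means no activation, no dose response, or not a primary hit.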

A word on the inhibition: it is the percentage by which the read-out fell short of the control.

Chain of Short transient receptor potential channel 4 (Mus musculus) (Q9QUQ5 whole entry, looked up): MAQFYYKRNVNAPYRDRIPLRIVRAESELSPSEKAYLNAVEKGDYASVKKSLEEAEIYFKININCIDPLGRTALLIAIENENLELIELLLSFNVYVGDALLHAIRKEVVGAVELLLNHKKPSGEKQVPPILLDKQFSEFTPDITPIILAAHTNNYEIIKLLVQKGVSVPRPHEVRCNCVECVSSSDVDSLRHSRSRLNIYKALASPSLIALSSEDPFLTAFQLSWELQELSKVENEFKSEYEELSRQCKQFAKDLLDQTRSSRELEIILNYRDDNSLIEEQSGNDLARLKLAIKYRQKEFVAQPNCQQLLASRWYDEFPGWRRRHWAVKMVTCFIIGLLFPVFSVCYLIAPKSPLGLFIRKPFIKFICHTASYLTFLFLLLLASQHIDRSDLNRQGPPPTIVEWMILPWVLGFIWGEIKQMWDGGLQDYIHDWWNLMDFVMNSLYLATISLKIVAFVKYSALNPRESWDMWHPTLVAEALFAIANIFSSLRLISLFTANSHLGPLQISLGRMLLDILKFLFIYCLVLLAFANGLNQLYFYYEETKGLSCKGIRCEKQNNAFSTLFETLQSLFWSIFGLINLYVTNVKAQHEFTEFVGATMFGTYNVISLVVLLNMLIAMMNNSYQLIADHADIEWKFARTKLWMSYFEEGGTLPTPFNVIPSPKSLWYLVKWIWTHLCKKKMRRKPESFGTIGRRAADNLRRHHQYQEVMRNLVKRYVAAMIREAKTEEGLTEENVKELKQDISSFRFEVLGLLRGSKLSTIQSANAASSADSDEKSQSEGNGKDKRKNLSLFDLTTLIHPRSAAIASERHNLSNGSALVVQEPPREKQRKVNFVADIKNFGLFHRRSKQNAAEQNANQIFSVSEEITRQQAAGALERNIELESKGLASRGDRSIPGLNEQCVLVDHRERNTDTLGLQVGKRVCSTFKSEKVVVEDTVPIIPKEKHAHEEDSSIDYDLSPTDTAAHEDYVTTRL
Chain of Short transient receptor potential channel 6 (Mus musculus) (Q61143 whole entry, looked up): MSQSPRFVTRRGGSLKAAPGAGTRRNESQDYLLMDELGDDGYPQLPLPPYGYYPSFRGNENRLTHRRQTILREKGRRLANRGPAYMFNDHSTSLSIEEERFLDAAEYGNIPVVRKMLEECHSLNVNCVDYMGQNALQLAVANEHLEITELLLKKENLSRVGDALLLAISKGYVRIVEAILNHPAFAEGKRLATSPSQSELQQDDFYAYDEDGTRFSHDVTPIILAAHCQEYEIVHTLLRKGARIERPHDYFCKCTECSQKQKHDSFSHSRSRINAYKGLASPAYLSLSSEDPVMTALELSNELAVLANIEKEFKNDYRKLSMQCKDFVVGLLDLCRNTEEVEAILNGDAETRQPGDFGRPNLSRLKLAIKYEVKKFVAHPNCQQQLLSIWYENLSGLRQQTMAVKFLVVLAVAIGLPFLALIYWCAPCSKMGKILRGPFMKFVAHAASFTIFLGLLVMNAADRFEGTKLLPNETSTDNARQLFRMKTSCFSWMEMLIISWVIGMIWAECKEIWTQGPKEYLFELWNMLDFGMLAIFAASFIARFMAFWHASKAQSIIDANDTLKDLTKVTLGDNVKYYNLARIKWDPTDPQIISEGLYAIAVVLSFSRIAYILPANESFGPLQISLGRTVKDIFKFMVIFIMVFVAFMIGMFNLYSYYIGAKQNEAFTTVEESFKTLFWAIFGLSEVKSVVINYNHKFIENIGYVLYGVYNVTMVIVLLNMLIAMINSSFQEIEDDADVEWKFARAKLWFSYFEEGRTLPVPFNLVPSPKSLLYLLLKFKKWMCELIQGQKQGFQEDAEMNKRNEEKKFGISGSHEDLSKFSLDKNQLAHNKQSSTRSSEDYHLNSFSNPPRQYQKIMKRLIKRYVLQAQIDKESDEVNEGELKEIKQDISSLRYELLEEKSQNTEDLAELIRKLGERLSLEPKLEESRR

For the compound `CCCN1C2=NCCN2c2cc(C)c(C)cc21`, the result in [1], in experiment [2], in experiment [3], in experiment [4], in [7] and in experiment [8] was inactive. In addition, the compound was called inactive in experiment [10], in experiment [11], in experiment [12], in experiment [14], in experiment [15] and in experiment [16]. For the same compound, the inhibition in [5] is 91% (active); in experiment [6] it was 48% (active); in experiment [9], 40.5% (active); in experiment [13] it was 25.6% (active).

As to `CCOC(=O)C1(CCOC)CCN(C(C)CCc2ccc(OC)cc2)CC1` (centres undefined), the result in [1], in experiment [2], in experiment [3], in experiment [4], in [6] and in experiment [7] was inactive. The outcome in experiment [8], in experiment [9], in experiment [10], in experiment [11], in [12] and in [13] was inactive. The result in experiment [14], in [15] and in [16] was inactive. For the same compound, in experiment [5], the inhibition is 75% (active).

`CCc1ccc2nc(N=C(N)N)nc(C)c2c1`: the result in [1], in experiment [2], in [3], in [4], in experiment [6] and in [7] was inactive. The outcome in experiment [8], in experiment [9], in experiment [10], in experiment [11], in experiment [12] and in experiment [13] was inactive. Further, the outcome in experiment [14], in [15] and in experiment [16] was inactive. Also, the inhibition in experiment [5] is 93% (active).

As to `O=C(CSc1nc2[nH]ncc2c(=O)n1-c1ccccc1Br)NCc1ccccc1Cl`, the result in experiment [1], in experiment [2], in experiment [3], in experiment [4], in experiment [5] and in [6] was inactive. In addition, the outcome in experiment [7], in experiment [8], in experiment [9], in experiment [10], in experiment [11] and in experiment [12] was inactive. For the same compound, the outcome in [13], in [14], in experiment [15] and in [16] was inactive.

Turning to `O=C(NCCN1CCOCC1)c1ccc2c(c1)N(Cc1ccc(F)cc1)C(=O)CS2`, the outcome in experiment [1], in experiment [2], in experiment [3], in experiment [4], in experiment [5] and in experiment [6] was inactive. The outcome in [7], in [8], in experiment [9], in experiment [10], in [11] and in experiment [12] was inactive. For the same compound, the result in [13], in [14], in experiment [15] and in experiment [16] was inactive.

As to `Cc1cc(Cl)c2oc(C(=O)N(C)Cc3nccn3C)c(C)c2c1`, the outcome in experiment [1], in [2], in experiment [3], in [4], in [6] and in experiment [7] was inactive. In addition, the result in experiment [8], in experiment [9], in experiment [10], in experiment [11], in experiment [12] and in [13] was inactive. Further, the result in experiment [14], in experiment [15] and in experiment [16] was inactive. Moreover, in [5], the inhibition was 84% (active).

In the case of `CC(C)Oc1cccc(C(=O)C2CCCN(Cc3cnn(C(C)C)c3)C2)c1` (centres undefined), the outcome in experiment [1], in [2], in experiment [3], in experiment [4], in experiment [7] and in experiment [8] was inactive. The compound was called inactive in experiment [9], in experiment [10], in experiment [11], in [12], in experiment [13] and in experiment [14]. Also, the result in experiment [15] and in experiment [16] was inactive. Further, the inhibition in experiment [5] is 93% (active); in [6] it was 47% (active).

Turning to `CNC(=O)COc1ccc2oc3c(c2c1)CCCC3`, the result in experiment [1], in experiment [2], in experiment [3], in [4], in experiment [7] and in experiment [8] was inactive. Also, the compound was called inactive in [9], in experiment [10], in experiment [11], in experiment [12], in [14] and in experiment [15]. Moreover, the outcome in experiment [16] was inactive. For the same compound, the values for the inhibition in [5], in experiment [6] and in experiment [13] were 74% (active), 49% (active) and 31.4% (active), respectively.

On to `CCCCCCCCCCCCOC(=O)C[N+](C)(C)C`, for which the outcome in experiment [1], in [2], in experiment [3], in experiment [4], in experiment [5] and in [6] was inactive. Also, the result in [7], in experiment [8], in experiment [9], in [10], in experiment [11] and in experiment [12] was inactive. The outcome in experiment [14], in experiment [15] and in experiment [16] was inactive. Also, the inhibition in [13] was 37.5% (active).

On to `CCCCc1nc2ccccc2c(N)c1CCC` (tested in a mixture with another compound), for which the outcome in experiment [1], in experiment [2], in experiment [3], in experiment [4], in experiment [7] and in experiment [8] was inactive. Further, the outcome in experiment [10], in experiment [11], in [12], in experiment [14], in experiment [15] and in [16] was inactive. Also, the inhibition is 96% (active) in [5], 69% (active) in [6], 18% (active) in experiment [9] and 32.6% (active) in [13].

Consider `O=C(Cc1ccccc1[N+](=O)[O-])OCc1cccc([N+](=O)[O-])c1`, for which the result in [1], in experiment [2], in experiment [3], in experiment [4], in experiment [7] and in experiment [8] was inactive. Moreover, the call in experiment [9], in experiment [10], in experiment [11], in experiment [12], in experiment [14] and in experiment [15] was inactive. The result in experiment [16] was inactive. Also, the values for the inhibition in experiment [5], in experiment [6] and in experiment [13] were 92% (active), 62% (active) and 35% (active), respectively.

`CCOC(=O)c1c(NC(=O)C2CC(Cl)=CCC2C(=O)O)sc2c1CCCCC2` (centres undefined): the result in experiment [1], in [2], in experiment [3], in experiment [4], in experiment [7] and in [8] was inactive. Also, the result in [9], in [10], in [11], in [12], in [14] and in experiment [15] was inactive. In addition, the outcome in experiment [16] was inactive. For the same compound, the inhibition in experiment [5] was 96% (active); in experiment [6] it was 43% (active); in experiment [13] it was 31.8% (active).

As for `Cc1nn(-c2nc3ccccc3n2Cc2ccccc2)c2c1C(=O)CC(C)(C)C2`, the result in experiment [1], in experiment [2], in experiment [3], in experiment [4], in experiment [6] and in experiment [7] was inactive. The outcome in [8], in experiment [9], in experiment [10], in [11], in experiment [12] and in experiment [14] was inactive. Further, the outcome in [15] and in [16] was inactive. For the same compound, the values for the inhibition in experiment [5] and in [13] were 72% (active) and 13.5% (active), respectively.

Take `N#Cc1c(-c2cccs2)nc(SCc2ccc(Cl)cc2)[nH]c1=O`: the outcome in [1], in experiment [2], in experiment [3], in [7], in experiment [8] and in [9] was inactive. For the same compound, the compound was classed as inactive in [10], in experiment [11], in experiment [12], in experiment [14], in experiment [15] and in [16]. The potentiation in [4] is 15% (active). Further, the inhibition in experiment [5] is 99% (active); in experiment [6], 40% (active); in experiment [13], 11.9% (active).

The values are drawn from PubChem BioAssay.
